# In the supplement of paper PMC8728848:
# The full list was thinned out, with the strongest signals kept by preference.
# Key:
# Assay in all cases: glycan array binding signal (z-score within array); higher = stronger binding
# Details in all cases: glycan notation: IUPAC condensed, linker removed
# [1] = target: GlcNAc(b1-2)[GlcNAc(b1-6)]Man(a1-6)[GlcNAc(b1-4)][GlcNAc(b1-2)Man(a1-3)]Man(b1-4)GlcNAc(b1-4)GlcNAc
# Procedure, shortened: (§1)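 Glycan array data came from 3228 arrays in the Consortium for Functional Glycomics database, and only arrays with an available protein sequence were kept. Glycan names were put into IUPAC-condensed notation, and columns mapping to the same glycan were averaged. The binding signal is a within-array Z-score, averaged across arrays of one protein sequence run at different concentrations or buffers and across linkers. A negative Z-score can be read as non-binding.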
# [2] = target: GlcNAc(b1-3)Gal(b1-4)GlcNAc(b1-3)Gal(b1-4)GlcNAc(b1-2)Man(a1-3)[GlcNAc(b1-3)Gal(b1-4)GlcNAc(b1-3)Gal(b1-4)GlcNAc(b1-2)Man(a1-6)]Man(b1-4)GlcNAc(b1-4)GlcNAc
# Procedure, shortened: as §1
# [3] = target: GlcNAc(b1-3)Gal(b1-4)GlcNAc(b1-3)Gal(b1-4)GlcNAc(b1-3)Gal(b1-4)GlcNAc(b1-2)Man(a1-3)[GlcNAc(b1-3)Gal(b1-4)GlcNAc(b1-3)Gal(b1-4)GlcNAc(b1-3)Gal(b1-4)GlcNAc(b1-2)Man(a1-6)]Man(b1-4)GlcNAc(b1-4)[Fuc(a1-6)]GlcNAc
# Procedure, shortened: as §1
# [4] = target: GlcNAc(b1-3)Gal(b1-4)GlcNAc(b1-3)Gal(b1-4)GlcNAc(b1-3)Gal(b1-4)GlcNAc(b1-2)[GlcNAc(b1-3)Gal(b1-4)GlcNAc(b1-3)Gal(b1-4)GlcNAc(b1-3)Gal(b1-4)GlcNAc(b1-6)]Man(a1-6)[GlcNAc(b1-3)Gal(b1-4)GlcNAc(b1-3)Gal(b1-4)GlcNAc(b1-3)Gal(b1-4)GlcNAc(b1-2)Man(a1-3)]Man(b1-4)GlcNAc(b1-4)[Fuc(a1-6)]GlcNAc
# Procedure, shortened: as §1
# [5] = target: Man(a1-2)Man(a1-2)Man(a1-3)Man
# Procedure, shortened: as §1
# [6] = target: MurNAc(b1-4)GlcNAc
# Procedure, shortened: as §1
# [7] = target: Neu5Ac(a2-3)Gal(b1-3)GlcNAc(b1-2)Man
# Procedure, shortened: as §1
# [8] = target: Neu5Ac(a2-3)Gal(b1-4)GlcNAc(b1-2)Man(a1-3)[GlcNAc(b1-4)][Neu5Ac(a2-3)Gal(b1-4)GlcNAc(b1-2)Man(a1-6)]Man(b1-4)GlcNAc(b1-4)GlcNAc
# Procedure, shortened: as §1
# [9] = target: Neu5Ac(a2-3)Gal(b1-4)GlcNAc(b1-6)[Neu5Ac(a2-3)Gal(b1-3)]GalNAc
# Procedure, shortened: as §1
# [10] = target: Neu5Ac(a2-3)Gal(b1-4)[Fuc(a1-3)]GlcNAc(b1-2)Man
# Procedure, shortened: as §1
# [11] = target: Neu5Ac(a2-3)Gal(b1-4)[Fuc(a1-3)]GlcNAc(b1-3)GalNAc
# Procedure, shortened: as §1
# [12] = target: Neu5Ac(a2-3)Gal(b1-4)[Fuc(a1-3)]GlcNAc(b1-6)[Neu5Ac(a2-3)Gal(b1-3)]GalNAc
# Procedure, shortened: as §1
# [13] = target: Neu5Ac(a2-3)GalNAc(b1-4)GlcNAc
# Procedure, shortened: as §1
# [14] = target: Neu5Ac(a2-6)Gal
# Procedure, shortened: as §1
# [15] = target: Neu5Ac(a2-6)Gal(b1-4)GlcNAc(b1-2)Man(a1-3)[GlcNAc(b1-2)Man(a1-6)]Man(b1-4)GlcNAc(b1-4)GlcNAc
# Procedure, shortened: as §1
# [16] = target: Neu5Ac(a2-6)Gal(b1-4)GlcNAc(b1-2)Man(a1-6)[GlcNAc(b1-2)Man(a1-3)]Man(b1-4)GlcNAc(b1-4)GlcNAc
# Procedure, shortened: as §1
# [17] = target: Neu5Ac(a2-6)Gal(b1-4)GlcNAc(b1-2)Man(a1-6)[Man(a1-3)]Man(b1-4)GlcNAc(b1-4)GlcNAc
# Procedure, shortened: as §1
# [18] = target: Neu5Ac(a2-6)Gal(b1-4)GlcNAc(b1-3)Gal(b1-4)GlcNAc(b1-3)Gal(b1-4)GlcNAc(b1-2)Man(a1-3)[Neu5Ac(a2-6)Gal(b1-4)GlcNAc(b1-3)Gal(b1-4)GlcNAc(b1-3)Gal(b1-4)GlcNAc(b1-2)Man(a1-6)]GalNAc
# Procedure, shortened: as §1
# [19] = target: Neu5Ac(a2-6)Gal(b1-4)GlcNAc(b1-3)Gal(b1-4)[Fuc(a1-3)]GlcNAc(b1-3)Gal(b1-4)[Fuc(a1-3)]GlcNAc
# Procedure, shortened: as §1
# [20] = target: Neu5Ac(a2-6)Gal(b1-4)GlcNAc6S
# Procedure, shortened: as §1
# [21] = target: Neu5Gc(a2-3)Gal(b1-4)Glc
# Procedure, shortened: as §1
# [22] = target: Neu5Gc(a2-3)Gal(b1-4)GlcNAc(b1-3)Gal(b1-4)GlcNAc(b1-2)Man(a1-3)[Neu5Gc(a2-3)Gal(b1-4)GlcNAc(b1-3)Gal(b1-4)GlcNAc(b1-2)Man(a1-6)]Man(b1-4)GlcNAc(b1-4)GlcNAc
# Procedure, shortened: as §1
# [23] = target: Neu5Gc(a2-8)Neu5Ac(a2-3)Gal(b1-4)GlcNAc
# Procedure, shortened: as §1
binder,measurement,setting,value
"EPL1 (Trichoderma atroviride), A0PCX2 (protein) MQLSNLFKLALFTAAVSADTVSYDTGYDDASRSLTVVSCSDGTNGLITRYHWQTQGQIPRFPYIGGAQAVAGWNSPNCGTCWKLTYSGKTIYVLAIDHTAAGFNIGLDAMNALTNGNAVALGRVSATASQVAVSNCGL",glycan array binding signal (z-score),[1],-0.514
same,glycan array binding signal (z-score),[2],0.862
same,glycan array binding signal (z-score),[3],0.866
same,glycan array binding signal (z-score),[4],0.127
same,glycan array binding signal (z-score),[5],-0.108
same,glycan array binding signal (z-score),[6],-0.51
same,glycan array binding signal (z-score),[7],-0.068
same,glycan array binding signal (z-score),[8],-0.469
same,glycan array binding signal (z-score),[9],-0.379
same,glycan array binding signal (z-score),[10],-0.347
same,glycan array binding signal (z-score),[11],1.06
same,glycan array binding signal (z-score),[12],0.767
same,glycan array binding signal (z-score),[13],-0.428
same,glycan array binding signal (z-score),[14],-0.387
same,glycan array binding signal (z-score),[15],-0.298
same,glycan array binding signal (z-score),[16],-0.056
same,glycan array binding signal (z-score),[17],-0.436
same,glycan array binding signal (z-score),[18],0.008
same,glycan array binding signal (z-score),[19],-0.291
same,glycan array binding signal (z-score),[20],0.855
same,glycan array binding signal (z-score),[21],-0.246
same,glycan array binding signal (z-score),[22],0.362
same,glycan array binding signal (z-score),[23],-0.344
